From PubChem BioAssay
Pol beta inh – qHTS Assay for Inhibitors of DNA Polymerase Beta. Pol beta primer extension/strand displacement, fluorescence kinetic. AID 485314, 2010. Potency, µM (titrated, usually from 114 µM), for inactives: at the highest dose activity change, negative = inhibition, most hits filed as inhibitors. P06746. actives 1.3% (n = 340,000); note: % is set by controls: 0 for no effect and ±100 for the full control effect
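Curves were derived by four-parameter Hill fits of normalized qHTS data. The kinetic fluorescent primer-extension read was taken at 0 and 10 min after 50 nM substrate, following a 15 min room-temperature preincubation of 10 nM enzyme with compounds.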
Pol eta inh-1 – qHTS for Inhibitors of Polymerase Eta; recombinant Pol eta, fluorescent DNA replication assay; Potency, µM (top dose mostly 114 µM), for inactives: at the highest dose activity change, negative = inhibition, actives largely listed as inhibitors; actives 1.2% (n = 390,000); AID 588591, 2011; note: % is set by controls: 0 for no effect and ±100 for the full control effect
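Fluorescent replication assay: 50 nM final substrate added after a 15 min room-temperature compound preincubation with 10 nM enzyme. Signal taken at 0 min and again at 10 min.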
WRN helicase inh – qHTS for Inhibitors of WRN Helicase; Potency, µM (series often up to 114 µM), inactives show at the top dose activity change, negative = inhibition, actives largely listed as inhibitors; actives 0.46% (n = 360,000); AID 651768, 2012; WRN helicase unwinding, fluorescent forked duplex, kinetic; Bifunctional 3'-5' exonuclease/ATP-dependent helicase WRN (Homo sapiens), Q14191; note: % is set by controls: 0 for no effect and ±100 for the full control effect; nearly all actives have a fitted effect of over 55% in size
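Kinetic red-fluorescence monitoring (525/598 nm) tracks WRN helicase activity after 100 nM fluorophore-quencher forked duplex and 2 mM ATP are added to 20 nM enzyme pretreated 15 min at room temperature with compound.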
FEN1 inhibitor – qHTS Assay for the Inhibitors of Human Flap endonuclease 1 (FEN1); P39748; Recombinant FEN1 flap cleavage, fluorescence, 15 min; Potency, µM (doses to about 114 µM), for inactives: top-dose activity change, negative = inhibition, usual class: inhibitors; actives 0.35% (n = 390,000); AID 588795, 2011; note: % is set by controls: 0 for no effect and ±100 for the full control effect; nearly all actives have a fitted effect of over 65% in size
Target sequence (P39748 whole entry, looked up): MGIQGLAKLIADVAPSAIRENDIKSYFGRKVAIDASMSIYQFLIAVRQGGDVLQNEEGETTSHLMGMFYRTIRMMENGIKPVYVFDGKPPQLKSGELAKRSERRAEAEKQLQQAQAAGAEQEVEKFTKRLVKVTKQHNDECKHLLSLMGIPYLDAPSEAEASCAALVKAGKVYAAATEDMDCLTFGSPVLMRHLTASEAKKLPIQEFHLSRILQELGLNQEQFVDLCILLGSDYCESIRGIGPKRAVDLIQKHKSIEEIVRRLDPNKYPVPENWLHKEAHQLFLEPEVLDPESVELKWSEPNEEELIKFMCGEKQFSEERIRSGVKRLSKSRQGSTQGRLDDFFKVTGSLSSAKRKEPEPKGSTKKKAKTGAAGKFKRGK
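Nuclease activity of 10 nM FEN1 was measured after 15 min of room-temperature exposure to titrated compounds, by adding 50 nM flap substrate and reading plates at 0 and 15 min.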
Pol iota inh – qHTS for Inhibitors of Polymerase Iota. DNA polymerase iota (Homo sapiens), Q9UNA4. Pol iota fluorescent replication assay, 10 min. Potency, µM (series often up to 115 µM), without a hit: top-dose activity, negative = inhibition, usual class: inhibitors. actives 1% (n = 390,000). AID 588590, 2011
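Fluorescent replication assay read twice, at 0 min and 10 min after adding 50 nM (final) substrate. Enzyme (10 nM) and compounds were first incubated 15 min at room temperature; enzyme-free buffer wells were negative controls.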
Pol kappa inh-1 – qHTS for Inhibitors of Polymerase Kappa. DNA polymerase kappa (Homo sapiens), Q9UBT6. AID 588579, 2011. Potency, µM (doses to about 107 µM), for the others: at the highest dose activity, negative = inhibition, actives largely listed as inhibitors. purified Pol kappa, fluorescent DNA synthesis assay, 10 min. actives 0.53% (n = 400,000); note: % is set by controls: 0 for no effect and ±100 for the full control effect
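50 nM final substrate added after 15 min RT preincubation of 10 nM Pol kappa with compound; fluorescence read at 0 and 10 min.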
TbPGK inh – qHTS for inhibitors of Phosphogylcerate Kinase: Hit Validation Screen. shares compounds with Pol kappa inh-1. TbPGK coupled GAPDH assay, Kinase-Glo luminescence. Potency, µM (titrated, usually from 57.5 µM), inactives show at the top dose activity change, negative = inhibition, usual class: inhibitors. actives 79% (n = 500). AID 686980, 2013; note: % is set by controls: 0 for no effect and ±100 for the full control effect; nearly all actives have a fitted effect of over 65% in size
POLI cherry-pick – qHTS for Inhibitors of Polymerase Iota: Confirmatory Assay for Cherry-picked Compounds; shares compounds with Pol kappa inh-1; AID 720496, 2013; actives 77% (n = 1,500); Pol iota primer extension, TAMRA/BHQ fluorescence; Potency, µM, most hits filed as inhibitors
Pol kappa inh-2 – qHTS for Inhibitors of Polymerase Kappa: Confirmatory Assay for Cherry-picked Compounds | Potency, µM, actives largely listed as inhibitors | actives 76% (n = 920) | purified Pol-kappa, fluorescent strand-displacement substrate | AID 720501, 2013 | shares compounds with Pol eta inh-1
Pol eta inh-2 – qHTS for Inhibitors of Polymerase Eta: Confirmatory Assay for Cherry-picked Compounds. actives 64% (n = 2,600). AID 720502, 2013. Pol eta primer extension, TAMRA/BHQ fluorescence, 10 min. shares compounds with Pol eta inh-1. Potency, µM, hits mostly inhibitors
* marks the source's active call; other numbers are inactive results; ? = inconclusive; nt = not tested or not shown; [ ] = another dose, or the depositor's remark. A selection: hits, their analogues and other compounds. The true share with any hit is near 2.4%. Calls come from the whole dose curve; as a rule, active = well fitted curve in the direction sought with a large enough effect; inconclusive = small, poorly fitted or top-dose-only effect, or another doubt; inactive = no such curve, though single readings can be large; an effect the other way counts as inactive or inconclusive. Potency is the fitted concentration of half-maximal effect.

SMILES	Pol beta inh	Pol eta inh-1	WRN helicase inh	FEN1 inhibitor	Pol iota inh	Pol kappa inh-1	POLI cherry-pick	Pol eta inh-2	others
COc1cc2cc(Oc3ccc4ccc(=O)oc4c3)c(=O)oc2cc1OC1OC(COC(=O)CC(C)(O)CC(=O)O)C(O)C(O)C1O (stereo not drawn)	?	35µM*	-15%[11.6 µM]	-23%	50µM*	?	67*	48*
O=C1CC(c2nc3ccccc3n2CCCOc2ccccc2)CN1c1ccc(F)cc1 (stereo not drawn)	-1%	-1%	nt	-7%	20%	0%	nt	nt
Cc1ccc(C(=O)OCC(=O)NCCc2ccc(S(N)(=O)=O)cc2)o1	nt	?	-26%	-4%	-13%	-33%	nt	nt
O=C(CN1C(=O)N/C(=C\c2cccn2-c2cccc(C(=O)O)c2)C1=O)Nc1cccc(Cl)c1	nt	nt	nt	nt	nt	nt	nt	nt	Pol kappa inh-2=?
ON=Cc1cccn1-c1ccccc1	38%	-7%	-4%[57.1 µM]	-6%	30%	-2%	nt	nt
O=C(O)c1ccc(Cl)c(S(=O)(=O)N2CCCCCC2)c1	-15%	-14%	-7%	7%	16%	0%	nt	nt
CN(C)c1ccc(NC(=O)Cn2cc(S(=O)(=O)Cc3ccccc3Cl)c3ccccc32)cc1	12%	nt	nt	-9%	49%	-12%	nt	nt
CCN(CC)C(=O)CC(c1cc(OC)c(OC)c(OC)c1)c1c(OC)cc(OC)c2c(-c3ccccc3)cc(=O)oc12 (stereo not drawn)	40µM*	40µM*	-11%[11.6 µM]	-29%	71µM*	79µM*	24*	60*
COc1ccc(C2CC(c3ccccc3)=NN2C(=O)CCCC(=O)O)cc1 (stereo not drawn)	4%	9%	1%	21%	-9%	6%	nt	nt
CCc1ccc(CNC(=O)c2ccc3c(c2)nc2n3CCOC2)cc1	-5%	-12%	nt	15%	1%	-11%[60.1 µM]	nt	nt
CCCCn1c(NS(=O)(=O)c2ccccc2)c(S(=O)(=O)c2ccc(C)cc2)c2nc3ccccc3nc21	1%	45µM*	?	-19%	7.9µM*	-11%	?	?
CCOc1cc(/C=N/NC(=O)c2nnn(-c3nonc3N)c2C)ccc1OCc1ccc(C)cc1	nt	10µM*	-12%[11.6 µM]	nt	nt	nt	24*	nt
N=C1S/C(=C\c2ccc(-c3ccccc3C(=O)O)o2)C(=O)N1c1ccc2c(c1)OCO2	25µM*	20µM*	?	?	13µM*	79µM*	67*	43*	Pol kappa inh-2=19*
CCOc1ccc(NC(=O)CN(C)C(=O)c2cc3c(s2)CCC3)cc1OCC	nt	3.5µM*	?	nt	nt	nt	17*	34*	Pol kappa inh-2=19*
CC(=O)Nc1ccc2c(c1)OCCO2	11%	-17%	4%	7%	16%	-6%	nt	nt
COC(=O)[C@H](CC(C)C)NC(=O)c1ccc(NC[C@@H](N)CS)cc1-c1cccc2ccccc12	nt	nt	nt	nt	nt	-5%[60.1 µM]	nt	nt
Nc1ncc(N=Nc2cc(C(=O)O)ccc2Cl)s1	?	13µM*	-29%[11.6 µM]	?	7.9µM*	79µM*	60*	21*
C=CCOc1ccc(C=NNc2ccc(S(=O)(=O)Nc3ccccc3C(=O)O)cc2[N+](=O)[O-])cc1OC	nt	?	50µM*	?	14µM*	?	19*	85*	TbPGK inh=5.2µM*;Pol kappa inh-2=?
CCn1nc(-c2ccccc2C)nc2c(=O)n(C)c(=O)nc1-2	nt	nt	nt	-19%	-90%	2%	1.2*	3.8*
COc1ccc(NC(=O)c2c(NCc3ccc(C)o3)sc3c2CCC(C)C3)cc1 (stereo not drawn)	-18%	0%	nt	-5%	-3%	-5%[60.1 µM]	nt	nt
Cc1nn(-c2cccc(C(=O)O)c2)c(C)c1[N+](=O)[O-]	-2%	-4%	-1%[57.1 µM]	3%	29%	-7%	nt	nt
CCOc1c(Cl)cc(CNc2ccc3[nH]c(=O)[nH]c3c2)cc1OC	9%	1%	nt	-4%	-6%	-9%	nt	nt
NC(=O)Cn1c(=O)n(Cc2ccco2)c(=O)c2c3c(sc21)CCCCC3	10µM*	40µM*	?	-12%	?	25µM*	?	?
O=C(CSc1nc(-c2ccc(F)cc2)nc2c1Cc1ccccc1O2)Nc1ccc(C(=O)O)cc1	4.5µM*	?	?	?	1.4µM*	?	7.5*	nt	TbPGK inh=2.1µM*;Pol kappa inh-2=7.5*
Cc1[nH][nH]c(=O)c1C(c1ccc(-c2ccc(C(=O)O)cc2)o1)c1c(C)[nH][nH]c1=O	25µM*	?	?	-21%	4.5µM*	-34%	60*	?
O=C(O)COc1ccccc1/C=N/NC(=O)/C(=C\c1ccc2c(c1)OCO2)NC(=O)c1ccccc1	-15%	?	-16%[11.6 µM]	-14%	?	-8%	42*	?
CCC(=O)N1CCc2cc(Br)cc(S(=O)(=O)N3CCCC(C(=O)NCc4ccc(OC)cc4)C3)c21 (stereo not drawn)	-1%	2%	nt	-2%	-4%	3%	nt	nt
COc1ccc(NC=O)c(C(=O)CCNC(C)=O)c1	nt	nt	nt	nt	nt	17%[60.1 µM]	nt	nt
O=C(O)C=Cc1ccc(Cn2ccnc2)cc1	nt	nt	nt	nt	nt	-11%[19.4 µM]	nt	nt
